Laboratory results reported in PubChem BioAssay (Tox21).
Inconclusive results are not listed. Activity calls are given as the source filed them. Unless noted, calls follow the shape of the dose curve; as a rule, active = well fitted curve in the direction sought with a large enough effect in the repeat runs; inconclusive = weak or mixed curves; inactive = no such curve, though single readings can be large; an effect the other way counts as inactive or inconclusive.

How the values were obtained:
[1] = qHTS assay to test for compound auto fluorescence at 535 nm (green) in HEK293 cells (AID 720680)
[2] = qHTS assay to test for compound auto fluorescence at 460 nm (blue) in HEK293 cell free culture (AID 720681)
Outline: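 Test compounds were pinned into cell-free culture medium (DMEM with 10% FBS) and fluorescence was read directly at Ex/Em 405/460 nm. Signals were expressed as fluorescence equivalents of triamterene, with DMSO vehicle as control.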

[3] = qHTS assay to test for compound auto fluorescence at 535 nm (green) in HEK293 cell free culture (AID 720682)
Outline: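 Compounds were pin-transferred into cell-free DMEM with 10% FBS, and green fluorescence was read at excitation 485 nm and emission 535 nm. Intensities were expressed as fluorescein-equivalent values.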

[4] = qHTS assay to test for compound auto fluorescence at 590 nm (red) in HEK293 cell free culture (AID 720683)
Outline: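 Tox21 10K library compounds were pinned into cell-free DMEM with 10% FBS and fluorescence was read at excitation 540 nm. Activity is expressed as Rose Bengal sodium equivalency.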

[5] = qHTS assay to test for compound auto fluorescence at 590 nm (red) in HepG2 cell free culture (AID 720684)
Outline: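 Red fluorescence (540 nm excitation, 590 nm emission) was measured after compound transfer into cell-free MEM supplemented with 10% FBS. Values are equivalencies against Rose Bengal sodium.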

[6] = qHTS assay to test for compound auto fluorescence at 460 nm (blue) in HepG2 cell free culture (AID 720685)
Outline: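 Compound (23 nL) or DMSO pinned into cell-free MEM with 10% FBS; blue fluorescence read at 405/460 nm excitation/emission, expressed as auto-fluorescence equivalency to triamterene.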

[7] = qHTS assay to test for compound auto fluorescence at 535 nm (green) in HepG2 cell free culture (AID 720686)
[8] = qHTS assay to test for compound auto fluorescence at 460 nm (blue) in HepG2 cells (AID 720687)
Outline: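 Cells (2,000/well in MEM with 10% FBS) attached overnight at 37 C, then were exposed to compound or DMSO for 1 hr at 37 C, 5% CO2. Fluorescence read at Ex/Em 405/460 nm, expressed as triamterene-equivalent signal.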

[9] = target: Glucocorticoid receptor (Homo sapiens) (UniProt P04150); assay: qHTS assay to identify small molecule agonists of the glucocorticoid receptor (GR) signaling pathway (AID 720691; active = well fitted activation curve with a large enough effect in the signal ratio in the repeat runs, not every such curve was filed as active; the % refers to the signal ratio)
Outline: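 Agonist mode in a HeLa line carrying a GRE-controlled beta-lactamase reporter. Compounds act for 18 h at 37 C before a 2 h room-temperature FRET substrate step and fluorescence reading.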

[10] = target: Glucocorticoid receptor (Homo sapiens) (UniProt P04150); assay: qHTS assay to identify small molecule antagonists of the glucocorticoid receptor (GR) signaling pathway (AID 720692; active = well fitted inhibition curve with a large enough effect in the signal ratio in the repeat runs, not every such curve was filed as active; the % refers to the signal ratio)
Outline: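 Cells plated, rested 4 h at 37 C/5% CO2; compounds in DMSO pin-transferred; dexamethasone added to 5 nM final; 18 h at 37 C; B/G FRET substrate added, 2 h room temperature; fluorescence measured.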

[11] = qHTS assay to identify small molecule antagonists of the glucocorticoid receptor (GR) signaling pathway - cell viability counter screen (AID 720693); also: nearly all actives have a fitted effect of over 55% in size
[12] = qHTS assay for identifying genotoxic compounds that show differential cytotoxicity against isogenic chicken DT40 cell lines with known DNA damage response pathways - wild type cell line (AID 743012); also: nearly all actives have a fitted effect of over 60% in size; also: potency is read from the fitted curve at half-maximal effect
Outline: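 Cells (DT40 wild type, 300/well) are treated with DMSO-dissolved compounds after a ~0.5 h pre-incubation and kept 40 h at 37 C/5% CO2. Viability is then measured by CellTiter-Glo luminescence following 30 min at room temperature.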

[13] = qHTS assay for identifying genotoxic compounds that show differential cytotoxicity against isogenic chicken DT40 cell lines with known DNA damage response pathways - Rev3 mutant cell line (AID 743014); also: nearly all actives have a fitted effect of over 55% in size; also: potency is read from the fitted curve at half-maximal effect
[14] = qHTS assay for identifying genotoxic compounds that show differential cytotoxicity against isogenic chicken DT40 cell lines with known DNA damage response pathways - Rad54/Ku70 mutant cell line (AID 743015); also: nearly all actives have a fitted effect of over 60% in size; also: potency is read from the fitted curve at half-maximal effect
[15] = qHTS assay to identify small molecule antagonists of the androgen receptor (AR) signaling pathway - cell viability counter screen (AID 743033; also: nearly all actives have a fitted effect of over 45% in size)
[16] = qHTS assay to identify small molecule antagonists of the androgen receptor (AR) signaling pathway using the MDA cell line - cell viability counter screen (AID 743041; also: nearly all actives have a fitted effect of over 45% in size; also: potency is read from the fitted curve at half-maximal effect)
Outline: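 MDA-kb2 AR-luc human breast carcinoma cells (MMTV-luciferase, AR/GR responsive) were treated with compounds plus R1881 agonist for 16 h at 37 °C. Viability was read as CellTiter-Fluor fluorescence in the same wells as the reporter assay.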

[17] = qHTS assay to identify small molecule antagonists of the thyroid receptor (TR) signaling pathway - cell viability counter screen (AID 743064); also: nearly all actives have a fitted effect of over 50% in size; also: potency is read from the fitted curve at half-maximal effect
Outline: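 In-well cytotoxicity read by CellTiter-Fluor (30 min, 37 C) following 23.5 h exposure of GH3 cells bearing a TRE-luciferase sensor. Compounds were added alongside 1 nM (final) T3 to drive TR transactivation.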

[18] = target: Androgen receptor (Homo sapiens) (UniProt P10275); assay: qHTS assay to identify small molecule antagonists of the androgen receptor (AR) signaling pathway (AID 743035; active = well fitted inhibition curve with a large enough effect in the signal ratio in the repeat runs, not every such curve was filed as active; the % refers to the signal ratio)
Outline: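 Antagonism is scored as loss of R1881-driven beta-lactamase reporter expression in HEK293 cells carrying the reporter under a UAS element, after 16 h co-treatment at 37C and a 2 h room-temperature FRET substrate read.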
% is scaled to controls: 0 for no effect and ±100 for the full control effect.

Glucocorticoid receptor (Homo sapiens), sequence (P04150 whole entry, looked up): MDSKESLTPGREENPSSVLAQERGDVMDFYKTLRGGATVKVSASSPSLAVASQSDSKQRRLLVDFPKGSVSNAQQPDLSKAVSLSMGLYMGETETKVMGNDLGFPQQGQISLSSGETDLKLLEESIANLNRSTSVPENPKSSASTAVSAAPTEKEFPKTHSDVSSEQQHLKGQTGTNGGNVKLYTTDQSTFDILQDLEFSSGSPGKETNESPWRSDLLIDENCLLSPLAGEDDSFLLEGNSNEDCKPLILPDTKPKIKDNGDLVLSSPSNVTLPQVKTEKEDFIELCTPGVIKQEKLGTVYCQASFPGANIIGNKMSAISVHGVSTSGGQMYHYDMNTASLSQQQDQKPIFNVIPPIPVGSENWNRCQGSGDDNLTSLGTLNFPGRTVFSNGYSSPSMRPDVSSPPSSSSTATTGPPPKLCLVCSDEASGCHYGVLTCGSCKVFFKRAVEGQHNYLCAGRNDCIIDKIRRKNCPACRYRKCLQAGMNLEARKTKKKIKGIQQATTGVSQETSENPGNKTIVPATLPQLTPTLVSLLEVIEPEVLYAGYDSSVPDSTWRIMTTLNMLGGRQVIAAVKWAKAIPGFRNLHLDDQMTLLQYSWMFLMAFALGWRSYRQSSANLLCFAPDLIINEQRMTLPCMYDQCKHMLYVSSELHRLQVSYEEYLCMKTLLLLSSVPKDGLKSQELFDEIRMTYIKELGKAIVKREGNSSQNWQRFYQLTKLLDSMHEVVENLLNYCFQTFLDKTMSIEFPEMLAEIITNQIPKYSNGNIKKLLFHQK
Androgen receptor (Homo sapiens), sequence (P10275 whole entry, looked up): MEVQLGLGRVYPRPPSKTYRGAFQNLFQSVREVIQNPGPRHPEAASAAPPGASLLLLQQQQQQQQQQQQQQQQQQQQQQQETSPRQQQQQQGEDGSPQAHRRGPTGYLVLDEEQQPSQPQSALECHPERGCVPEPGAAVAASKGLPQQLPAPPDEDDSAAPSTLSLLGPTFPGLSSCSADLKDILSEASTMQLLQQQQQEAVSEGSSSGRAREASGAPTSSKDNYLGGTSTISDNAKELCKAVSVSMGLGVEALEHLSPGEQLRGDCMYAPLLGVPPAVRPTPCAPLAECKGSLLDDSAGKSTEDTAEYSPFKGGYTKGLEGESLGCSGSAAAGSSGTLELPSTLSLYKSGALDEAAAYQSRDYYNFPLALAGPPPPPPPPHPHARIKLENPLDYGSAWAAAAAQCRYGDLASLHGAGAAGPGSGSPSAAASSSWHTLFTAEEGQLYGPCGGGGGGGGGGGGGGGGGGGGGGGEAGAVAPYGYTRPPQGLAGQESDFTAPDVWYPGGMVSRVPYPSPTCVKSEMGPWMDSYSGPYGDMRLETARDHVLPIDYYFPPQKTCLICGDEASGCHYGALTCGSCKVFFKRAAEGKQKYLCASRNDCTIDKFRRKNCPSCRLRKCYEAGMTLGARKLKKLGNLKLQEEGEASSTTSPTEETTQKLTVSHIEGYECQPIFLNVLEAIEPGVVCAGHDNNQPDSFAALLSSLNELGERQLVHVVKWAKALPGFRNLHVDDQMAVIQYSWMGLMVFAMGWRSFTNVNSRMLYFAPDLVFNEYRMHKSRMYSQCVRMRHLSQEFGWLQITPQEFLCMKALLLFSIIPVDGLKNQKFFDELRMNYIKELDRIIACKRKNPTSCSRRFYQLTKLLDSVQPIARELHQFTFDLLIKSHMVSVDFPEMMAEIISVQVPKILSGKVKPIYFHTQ

COC(OC)(C(=O)c1ccccc1)c1ccccc1
inactive: outcome [1] | Potency [2] | outcome [3] | outcome [4] | outcome [5] | Potency [6] | outcome [7] | Potency [8] | Potency [9] | Potency [10] | Potency [11] | Potency [15] | Potency [16] | Potency [17]
active: Potency [12] 54.4 µM | Potency [13] 15.3 µM | Potency [14] 48.5 µM

COc1ccccc1N=Nc1c(S(=O)(=O)O)cc2cc(S(=O)(=O)O)cc(NC(C)=O)c2c1O
inactive: outcome [1] | Potency [2] | outcome [3] | outcome [4] | outcome [5] | Potency [6] | outcome [7] | Potency [8] | Potency [9] | Potency [10] | Potency [11] | Potency [15]
active: Potency [12] 28.8 µM | Potency [13] 18.2 µM | Potency [14] 14.4 µM | Potency [16] 45.7 µM | Potency [17] 32.3 µM

COCC(O)CO (stereo not given)
inactive: outcome [1] | Potency [2] | outcome [3] | outcome [4] | outcome [5] | Potency [6] | outcome [7] | Potency [8] | Potency [9] | Potency [10] | Potency [11] | Potency [12] | Potency [13] | Potency [14] | Potency [15] | Potency [16] | Potency [17]

CC1(C)C2=CCCC(C)(C)[C@]23CC[C@H]1C3
inactive: outcome [1] | Potency [2] | outcome [3] | outcome [4] | outcome [5] | Potency [6] | outcome [7] | Potency [8] | Potency [9] | Potency [10] | Potency [11] | Potency [15] | Potency [18] | Potency [16] | Potency [17]
active: Potency [12] 54.5 µM | Potency [13] 43.3 µM | Potency [14] 30.6 µM

CC1=CC(=O)CC(C)(C)C1(O)/C=C/C(C)=C\C(=O)O (stereo not given)
inactive: outcome [1] | Potency [2] | outcome [3] | outcome [4] | outcome [5] | Potency [6] | outcome [7] | Potency [8] | Potency [9] | Potency [10] | Potency [11] | Potency [12] | Potency [13] | Potency [14] | Potency [15] | Potency [16] | Potency [17]

Nc1nccs1
inactive: outcome [1] | Potency [2] | outcome [3] | outcome [4] | outcome [5] | Potency [6] | outcome [7] | Potency [8] | Potency [9] | Potency [10] | Potency [11] | Potency [12] | Potency [13] | Potency [14] | Potency [15] | Potency [16] | Potency [17]

CC(C)CCCC(=O)O
inactive: outcome [1] | Potency [2] | outcome [3] | outcome [4] | outcome [5] | Potency [6] | outcome [7] | Potency [8] | Potency [9] | Potency [10] | Potency [11] | Potency [12] | Potency [13] | Potency [14] | Potency [15] | Potency [18] | Potency [16] | Potency [17]

CCCOCCOCCO
inactive: outcome [1] | Potency [2] | outcome [3] | outcome [4] | outcome [5] | Potency [6] | outcome [7] | Potency [8] | Potency [9] | Potency [10] | Potency [11] | Potency [12] | Potency [13] | Potency [14] | Potency [15] | Potency [16] | Potency [17]

C[N+]1(C)CCC(=C(c2ccccc2)c2ccccc2)CC1
inactive: fluorescence, % of fluorescein [1] -0.0107% [at 18.6 µM] | fluorescence, % of fluorescent control [2] -0.269% [at 18.6 µM] | activity change [3] -0.0334% [at 18.6 µM] | fluorescence, % of fluorescent control [4] -0.165% [at 18.6 µM] | fluorescence, % of Rose Bengal [5] 0.107% [at 18.6 µM] | fluorescence, % of fluorescent control [6] -0.143% [at 18.6 µM] | fluorescence, % of fluorescein control [7] 0.0841% [at 18.6 µM] | fluorescence, % of fluorescent control [8] 0.0159% [at 18.6 µM] | Potency [9] | Potency [10] | Potency [11] | Potency [12] | Potency [13] | Potency [14] | Potency [15] | Potency [16] | Potency [17]

CC(C)OCC1CO1 (stereo not given)
inactive: outcome [1] | Potency [2] | outcome [3] | outcome [4] | outcome [5] | Potency [6] | outcome [7] | Potency [8] | Potency [9] | Potency [10] | Potency [11] | Potency [12] | Potency [13] | Potency [14] | Potency [15] | Potency [16] | Potency [17]

Nc1ccc(S(=O)(=O)O)c(N)c1
inactive: outcome [1] | Potency [2] | outcome [3] | outcome [4] | outcome [5] | Potency [6] | outcome [7] | Potency [8] | Potency [9] | Potency [10] | Potency [11] | Potency [12] | Potency [13] | Potency [14] | Potency [15] | Potency [16] | Potency [17]

CC(N)CN (stereo not given)
inactive: outcome [1] | Potency [2] | outcome [3] | outcome [4] | outcome [5] | Potency [6] | outcome [7] | Potency [8] | Potency [9] | Potency [10] | Potency [11] | Potency [12] | Potency [13] | Potency [14] | Potency [15] | Potency [16] | Potency [17]

CC(Cl)C(Cl)Cl (stereo not given)
inactive: outcome [1] | Potency [2] | outcome [3] | outcome [4] | outcome [5] | Potency [6] | outcome [7] | Potency [8] | Potency [9] | Potency [10] | Potency [11] | Potency [12] | Potency [13] | Potency [14] | Potency [15] | Potency [16] | Potency [17]

[O]=[Bi]
inactive: fluorescence, % of fluorescein [1] -0.0925% [at 3.72 µM] | fluorescence, % of fluorescent control [2] -0.0523% [at 3.72 µM] | activity change [3] -0.0025% [at 3.72 µM] | fluorescence, % of fluorescent control [4] -0.241% [at 3.72 µM] | fluorescence, % of Rose Bengal [5] -0.0278% [at 3.72 µM] | fluorescence, % of fluorescent control [6] -0.119% [at 3.72 µM] | fluorescence, % of fluorescein control [7] -0.0086% [at 3.72 µM] | fluorescence, % of fluorescent control [8] -0.0256% [at 3.72 µM] | activation [9] 0.026% [at 6.9 µM] | activity change, negative = inhibition [10] -10.6% [at 7.04 µM] | viability change, negative = cytotoxic [11] -0.0549% [at 7.04 µM] | activity change, negative = cytotoxicity [12] -3.35% [at 8.52 µM] | activity, negative = cytotoxicity [13] 0.555% [at 8.53 µM] | activity change, negative = cytotoxicity [14] 2.55% [at 8.55 µM] | activity change, negative = cytotoxicity [15] -10.1% [at 7.04 µM] | viability change, negative = cytotoxic [16] -2.29% [at 8.47 µM] | activity change, negative = cytotoxic [17] 1.51% [at 8.44 µM]
